Our source for the Potency, outcome and activity change, negative = inhibition values is PubChem BioAssay (NCATS).

Molecules are shown by their SMILES. Inconclusive results are not listed. Where a call stands in place of a potency, no number is given. Calls of active or inactive are those of the source. Calls follow the shape of the dose curve; as a rule, active = well fitted inhibition curve with a large enough effect; inconclusive = small, poorly fitted or top-dose-only effect; inactive = no such curve, though single readings can be large or run the other way.

Rap guanine nucleotide exchange factor 3 (Homo sapiens), sequence (O95398 whole entry, looked up): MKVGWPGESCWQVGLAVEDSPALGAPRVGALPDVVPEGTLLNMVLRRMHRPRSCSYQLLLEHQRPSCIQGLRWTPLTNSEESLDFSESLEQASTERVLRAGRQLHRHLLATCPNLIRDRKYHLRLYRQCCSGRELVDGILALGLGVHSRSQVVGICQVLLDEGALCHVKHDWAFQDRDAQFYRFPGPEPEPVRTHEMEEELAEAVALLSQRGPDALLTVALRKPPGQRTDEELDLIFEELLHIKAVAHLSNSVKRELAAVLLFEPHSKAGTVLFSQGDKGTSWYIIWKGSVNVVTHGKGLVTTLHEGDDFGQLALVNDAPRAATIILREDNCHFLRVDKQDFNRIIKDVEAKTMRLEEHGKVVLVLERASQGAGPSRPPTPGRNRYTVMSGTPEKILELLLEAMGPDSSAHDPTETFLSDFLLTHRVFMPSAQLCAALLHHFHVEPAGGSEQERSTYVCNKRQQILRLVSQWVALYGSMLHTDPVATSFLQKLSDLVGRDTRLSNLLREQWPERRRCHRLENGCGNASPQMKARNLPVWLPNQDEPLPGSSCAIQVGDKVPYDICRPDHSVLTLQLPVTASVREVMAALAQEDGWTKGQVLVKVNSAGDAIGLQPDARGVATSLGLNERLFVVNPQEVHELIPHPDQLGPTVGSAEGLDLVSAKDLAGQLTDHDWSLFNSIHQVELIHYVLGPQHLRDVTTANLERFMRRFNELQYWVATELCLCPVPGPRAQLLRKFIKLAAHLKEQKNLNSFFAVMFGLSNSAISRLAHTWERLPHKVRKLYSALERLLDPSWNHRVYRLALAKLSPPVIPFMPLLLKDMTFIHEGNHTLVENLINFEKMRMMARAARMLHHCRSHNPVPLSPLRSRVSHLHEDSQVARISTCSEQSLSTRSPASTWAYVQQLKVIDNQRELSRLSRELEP

One experiment deals with Rap guanine nucleotide exchange factor 4 (Homo sapiens) (UniProt Q8WZA2). Briefly: Confirmatory qHTS for antagonist of cAMP-regulated guanine nucleotide exchange factor 4 (EPAC2) (AID 1645885). Also: nearly all actives have a fitted effect of over 25% in size. Also: potency is read from the fitted curve at half-maximal effect. The conditions noted are these: EPAC2 Rap1B-BODIPY-GDP exchange fluorescence, biochemical; series mostly up to 12.7 µM.
Rap guanine nucleotide exchange factor 4 (Homo sapiens), sequence (Q8WZA2 whole entry, looked up): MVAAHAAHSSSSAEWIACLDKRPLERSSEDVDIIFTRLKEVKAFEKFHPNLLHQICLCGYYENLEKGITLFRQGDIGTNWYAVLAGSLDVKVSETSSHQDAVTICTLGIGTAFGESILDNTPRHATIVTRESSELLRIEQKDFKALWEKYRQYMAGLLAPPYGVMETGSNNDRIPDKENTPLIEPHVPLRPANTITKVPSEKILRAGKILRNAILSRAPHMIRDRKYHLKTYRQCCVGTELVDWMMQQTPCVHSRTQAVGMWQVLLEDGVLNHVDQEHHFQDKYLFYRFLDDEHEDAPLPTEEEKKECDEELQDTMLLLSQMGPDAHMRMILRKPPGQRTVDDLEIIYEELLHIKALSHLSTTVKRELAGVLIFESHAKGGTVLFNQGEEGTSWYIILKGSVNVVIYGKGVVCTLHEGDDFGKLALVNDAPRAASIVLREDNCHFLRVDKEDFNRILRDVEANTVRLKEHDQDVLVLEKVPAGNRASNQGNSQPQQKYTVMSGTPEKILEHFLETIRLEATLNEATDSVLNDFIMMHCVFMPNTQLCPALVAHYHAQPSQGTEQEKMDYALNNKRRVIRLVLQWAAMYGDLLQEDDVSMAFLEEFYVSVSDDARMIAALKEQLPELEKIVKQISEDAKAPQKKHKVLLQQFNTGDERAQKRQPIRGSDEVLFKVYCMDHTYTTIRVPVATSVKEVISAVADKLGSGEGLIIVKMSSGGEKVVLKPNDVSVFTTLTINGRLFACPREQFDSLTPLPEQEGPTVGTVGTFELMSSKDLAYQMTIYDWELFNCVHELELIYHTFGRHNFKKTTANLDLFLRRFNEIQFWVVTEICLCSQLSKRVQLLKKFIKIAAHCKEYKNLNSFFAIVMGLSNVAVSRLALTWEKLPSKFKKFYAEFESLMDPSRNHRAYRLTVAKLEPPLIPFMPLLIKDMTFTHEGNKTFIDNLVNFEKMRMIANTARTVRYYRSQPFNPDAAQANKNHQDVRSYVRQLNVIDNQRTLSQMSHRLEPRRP
As to `OC(c1ccc2ccccc2n1)c1c(Cl)cccc1Cl` (stereo not given), the Potency result was “inactive”.

For `COC(=O)C1=C(C)N(c2ccc(OC)cc2)C(C)=C(C(=O)OC)C1c1ccccc1`, the Potency result was “inactive”.

Turning to `C=CCN1C(=O)/C(=C/C=C2/N(CC)c3ccc(S(=O)(=O)N(C)C)cc3N2CC)SC1=S`, the Potency entry is “inactive”.

On to `Cc1ccccc1SCC(=O)Nc1cc(C(F)(F)F)ccc1N1CCOCC1`, for which the Potency was 2.39 µM (active).

Take `CCOc1cc(-c2ccc(OC(=O)c3ccc(OC)cc3)c(OC)c2)cc(=O)c2c(C)oc(C)c12`: the Potency result was “inactive”.

Turning to `COc1cc(NC(=O)CCNC(=O)Cn2ccc3ccccc3c2=O)cc(OC)c1OC`, the Potency result is “inactive”.

For the compound `CCN(CC)CC#CCOC(c1ccccc1)c1ccccc1`, the Potency is 37.9 µM (active).

Turning to `CCn1nc(C)c(C(=O)Nc2cc(Oc3ccc(Cl)cc3)cc([N+](=O)[O-])c2)c1C`, the Potency result is “inactive”.

For `CCOc1cc(CNc2ccc(O)cc2)ccc1OCc1ccc(Cl)cc1`, the Potency entry was “inactive”.

With `Cc1ccc2nc(SCC(=O)c3c(N)n(C4CC4)c(=O)[nH]c3=O)[nH]c2c1`, the Potency entry is “inactive”.

Regarding `CCN(C(=O)c1sc2cc(OC)ccc2c1Cl)c1ccccc1`, the Potency result is “inactive”.

Turning to `Cc1ccc(NC(=O)N2CC3CCCN3c3ccccc32)cc1Cl` (stereo not given), the Potency entry is “inactive”.

On to `COc1cc(SC)ccc1C(=O)NC1CCCc2ccccc21` (stereo not given), for which the Potency was 30.1 µM (active).

Consider `Cc1ccc(CNC(=O)CN(c2cc(C)cc(C)c2)S(=O)(=O)c2c(C)[nH]c(=O)[nH]c2=O)cc1`, for which the Potency result was “inactive”.

For the compound `CC(=O)c1cccc(NC(=O)Cn2cc(C(=O)c3cccc(Cl)c3)c(=O)c3ccc(C)nc32)c1`, the outcome is “inactive [at 12.7 µM]”.

On to `O=C(Nc1ccccc1OCc1ccccc1)c1ccccc1Br`, for which the Potency was 1.51 µM (active).

On to `CCCc1nn2c(=O)cc(COC(=O)c3ccc(NC(=O)COc4ccccc4F)cc3)nc2s1`, for which the Potency result was “inactive”.

Consider `O=C1/C(=C\c2cccc(O)c2O)SC(=S)N1Cc1ccccc1`, for which the Potency entry was “inactive”.

As to `COc1ccc(C(NC(=O)c2cc(OC)ccc2OC)c2ccccc2)cc1` (stereo not given), the Potency result was “inactive”.

On to `Cc1cccc(Cn2c(-c3cccs3)nc3ccccc32)c1`, for which the Potency entry was “inactive”.

As for `CC(=O)C1=CCC(c2cccc(Cl)c2)N(S(=O)(=O)c2ccc(C)cc2)C1` (stereo not given), the Potency entry was “inactive”.

With `O=S(=O)(c1ccc(Br)c2ccccc12)N1CCCC1`, the Potency entry is “inactive”.

Regarding `Cc1ccc(-c2noc(-c3nnn(CC(=O)Nc4cc(Cl)ccc4C)c3N)n2)cc1`, the outcome was “inactive [at 12.7 µM]”.

Regarding `COc1ccc(-c2nc3ccccc3n2Cc2ccccc2)cc1`, the Potency entry is “inactive”.

Consider `COC(=O)c1cc2sccc2n1Cc1ccccc1`, for which the Potency entry was “inactive”.

As for `CCN(CC)CCOC(=O)c1ccc(NC(=O)c2nn(-c3ccc(C)cc3)c(=O)c3c2c2ccccc2n3C)cc1`, the outcome is “inactive [at 12.7 µM]”.

In the case of `O=C1CSC(c2ccc(Cl)cc2Cl)N1c1ccccn1` (stereo not given), the Potency entry was “inactive”.

Regarding `OCCCCC#Cc1c(-c2ccsc2)sc2ccccc12`, the Potency entry was “inactive”.

With `COC(=O)c1c(NC(=O)c2ccc(S(=O)(=O)N3CCCCC3C)cc2)sc2c1CCN(C(C)C)C2` (stereo not given), the Potency entry was “inactive”.

With `COc1ccc(Br)cc1CN(C)CC(=O)Nc1c(Cl)cccc1Cl`, the Potency is 13.5 µM (active).

For `O=C(O)CSCC(=O)N(Cc1ccccc1)c1nc(-c2ccccc2)c(-c2ccccc2)s1`, the Potency is 67.5 µM (active).

Turning to `Nc1ncnc2c1nc(Sc1ccc(Cl)cc1)n2[C@@H]1O[C@@H]2COP(=O)(O)O[C@H]2[C@H]1O`, the Potency is 0.675 µM (active).

For the compound `COCc1ccccc1C1=CC(=O)C[C@H](c2ccc(F)cc2)C1`, the Potency entry was “inactive”.

Turning to `Cc1cc(C)c(S(=O)(=O)N(C)c2ccccc2)c(C)c1`, the Potency is 23.9 µM (active).

As for `COc1ccc(C(=O)Nc2ccc(NC(=O)c3cccs3)cc2)cc1OC`, the Potency entry was “inactive”.

With `COc1cc(/C=N/NC(=O)c2cc(O)cc(O)c2)ccc1OC(=O)c1ccccc1`, the Potency is 3.38 µM (active).

Take `COc1ccc(C(=O)c2oc3ccccc3c2NC(=O)c2cc(=O)c3ccc(C)cc3o2)cc1Cl`: the outcome was “inactive [at 12.7 µM]”.

For the compound `O=C(N/N=C\c1c(O)ccc2ccccc12)c1ccc(S(=O)(=O)N2CCCCC2)cc1`, the Potency result is “inactive”.

With `CCOc1ccccc1NC(=O)c1ccccc1-c1ccccc1`, the Potency entry was “inactive”.

For the compound `COc1ccc(NC(=O)CN(C)C(=O)c2cn(-c3ccccc3)nc2-c2cccnc2)cc1`, the Potency result is “inactive”.

In the next experiment the target is Rap guanine nucleotide exchange factor 3 (Homo sapiens) (UniProt O95398). Briefly: Counterscreen qHTS for antagonist of cAMP-regulated guanine nucleotide exchange factor 3 (EPAC1) (AID 1645888).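 Also: fluorescence loss as bound BODIPY-GDP is released from Rap1B.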 The conditions noted are these: Rap1B-BODIPY-GDP nucleotide exchange, fluorescence; series mostly up to 154 µM. In short, it runs like this:
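Measured: fluorescence of BODIPY-GDP bound to Rap1B, which falls as exchange proceeds. Conditions include 50 uM competing GDP, 5 and 30 min reads, and a later cAMP challenge for antagonist detection.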
For orientation: Counterscreens check selectivity or assay interference.
Take `OC(c1ccc2ccccc2n1)c1c(Cl)cccc1Cl` (stereo not given): the Potency result was “inactive”.

Consider `COC(=O)C1=C(C)N(c2ccc(OC)cc2)C(C)=C(C(=O)OC)C1c1ccccc1`, for which the Potency result was “inactive”.

In the case of `C=CCN1C(=O)/C(=C/C=C2/N(CC)c3ccc(S(=O)(=O)N(C)C)cc3N2CC)SC1=S`, the activity change, negative = inhibition is -11.8% [at 30.8 µM] (inactive).

For the compound `Cc1ccccc1SCC(=O)Nc1cc(C(F)(F)F)ccc1N1CCOCC1`, the Potency entry was “inactive”.

For the compound `CCOc1cc(-c2ccc(OC(=O)c3ccc(OC)cc3)c(OC)c2)cc(=O)c2c(C)oc(C)c12`, the Potency result is “inactive”.

For the compound `COc1cc(NC(=O)CCNC(=O)Cn2ccc3ccccc3c2=O)cc(OC)c1OC`, the Potency result was “inactive”.

For `CCN(CC)CC#CCOC(c1ccccc1)c1ccccc1`, the Potency result is “inactive”.

With `CCn1nc(C)c(C(=O)Nc2cc(Oc3ccc(Cl)cc3)cc([N+](=O)[O-])c2)c1C`, the Potency entry is “inactive”.

For the compound `CCOc1cc(CNc2ccc(O)cc2)ccc1OCc1ccc(Cl)cc1`, the Potency entry is “inactive”.

`Cc1ccc2nc(SCC(=O)c3c(N)n(C4CC4)c(=O)[nH]c3=O)[nH]c2c1`: the Potency entry is “inactive”.

Consider `CCN(C(=O)c1sc2cc(OC)ccc2c1Cl)c1ccccc1`, for which the Potency result was “inactive”.

With `Cc1ccc(NC(=O)N2CC3CCCN3c3ccccc32)cc1Cl` (stereo not given), the Potency entry was “inactive”.

On to `COc1cc(SC)ccc1C(=O)NC1CCCc2ccccc21` (stereo not given), for which the Potency entry is “inactive”.

Take `Cc1ccc(CNC(=O)CN(c2cc(C)cc(C)c2)S(=O)(=O)c2c(C)[nH]c(=O)[nH]c2=O)cc1`: the Potency result was “inactive”.

With `CC(=O)c1cccc(NC(=O)Cn2cc(C(=O)c3cccc(Cl)c3)c(=O)c3ccc(C)nc32)c1`, the Potency result is “inactive”.

On to `O=C(Nc1ccccc1OCc1ccccc1)c1ccccc1Br`, for which the Potency result was “inactive”.

For `CCCc1nn2c(=O)cc(COC(=O)c3ccc(NC(=O)COc4ccccc4F)cc3)nc2s1`, the Potency entry is “inactive”.

For `O=C1/C(=C\c2cccc(O)c2O)SC(=S)N1Cc1ccccc1`, the Potency entry is “inactive”.

Turning to `COc1ccc(C(NC(=O)c2cc(OC)ccc2OC)c2ccccc2)cc1` (stereo not given), the Potency entry was “inactive”.

Consider `Cc1cccc(Cn2c(-c3cccs3)nc3ccccc32)c1`, for which the Potency result is “inactive”.

For the compound `CC(=O)C1=CCC(c2cccc(Cl)c2)N(S(=O)(=O)c2ccc(C)cc2)C1` (stereo not given), the Potency result is “inactive”.

`O=S(=O)(c1ccc(Br)c2ccccc12)N1CCCC1`: the Potency entry was “inactive”.

In the case of `Cc1ccc(-c2noc(-c3nnn(CC(=O)Nc4cc(Cl)ccc4C)c3N)n2)cc1`, the Potency result is “inactive”.

For `COc1ccc(-c2nc3ccccc3n2Cc2ccccc2)cc1`, the Potency result was “inactive”.

Take `COC(=O)c1cc2sccc2n1Cc1ccccc1`: the Potency entry was “inactive”.

With `CCN(CC)CCOC(=O)c1ccc(NC(=O)c2nn(-c3ccc(C)cc3)c(=O)c3c2c2ccccc2n3C)cc1`, the Potency result is “inactive”.

As to `O=C1CSC(c2ccc(Cl)cc2Cl)N1c1ccccn1` (stereo not given), the Potency entry is “inactive”.

`OCCCCC#Cc1c(-c2ccsc2)sc2ccccc12`: the Potency entry was “inactive”.

For the compound `COC(=O)c1c(NC(=O)c2ccc(S(=O)(=O)N3CCCCC3C)cc2)sc2c1CCN(C(C)C)C2` (stereo not given), the Potency result is “inactive”.

For the compound `COc1ccc(Br)cc1CN(C)CC(=O)Nc1c(Cl)cccc1Cl`, the Potency result is “inactive”.

Consider `O=C(O)CSCC(=O)N(Cc1ccccc1)c1nc(-c2ccccc2)c(-c2ccccc2)s1`, for which the Potency result was “inactive”.

For the compound `Nc1ncnc2c1nc(Sc1ccc(Cl)cc1)n2[C@@H]1O[C@@H]2COP(=O)(O)O[C@H]2[C@H]1O`, the Potency result was “inactive”.

Consider `COCc1ccccc1C1=CC(=O)C[C@H](c2ccc(F)cc2)C1`, for which the Potency entry was “inactive”.

Turning to `Cc1cc(C)c(S(=O)(=O)N(C)c2ccccc2)c(C)c1`, the Potency result was “inactive”.

On to `COc1ccc(C(=O)Nc2ccc(NC(=O)c3cccs3)cc2)cc1OC`, for which the Potency result was “inactive”.

For `COc1cc(/C=N/NC(=O)c2cc(O)cc(O)c2)ccc1OC(=O)c1ccccc1`, the Potency result is “inactive”.

In the case of `COc1ccc(C(=O)c2oc3ccccc3c2NC(=O)c2cc(=O)c3ccc(C)cc3o2)cc1Cl`, the Potency entry was “inactive”.

Take `O=C(N/N=C\c1c(O)ccc2ccccc12)c1ccc(S(=O)(=O)N2CCCCC2)cc1`: the activity change, negative = inhibition was -15.1% [at 30.8 µM] (inactive).

In the case of `CCOc1ccccc1NC(=O)c1ccccc1-c1ccccc1`, the Potency result was “inactive”.

With `COc1ccc(NC(=O)CN(C)C(=O)c2cn(-c3ccccc3)nc2-c2cccnc2)cc1`, the Potency entry is “inactive”.
